Data on 13 sequences can be found in publication PMC8384837, “Expanding the binding specificity for RNA recognition by a PUF domain”.

What all share (experiment): yeast three-hybrid, YBZ-1, SC-Leu-His + 0.5 mM 3-AT, 4 days
Holding throughout (details): tags: N-Gal4 AD-HA kept; label: inside an RPR1-promoter hybrid RNA with tandem MS2 sites; ssRNA

In one assay the target is PUM1 PUF domain R5-SAC (Homo sapiens, UniProt Q14671 828-1176, C1007S;R1008A;Q1011C). The essentials:
(§1)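 Pumilio-1 PUF domain libraries, randomized (NNK) at the three base-contacting residues of each repeat, were co-expressed with matching RNA elements from a centromeric plasmid in strain YBZ-1 (LexA–MS2 coat fusion, HIS3 reporter). Transformants were plated on SC-Leu (input) and SC-Leu-His + 0.5 mM 3-AT (selection) for four days, and repeat regions were PCR-amplified and Illumina-sequenced. The interaction score is the log2 change in variant frequency from input to selection, with pseudocount 1 where absent.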

A further assay has as its target PUM1 PUF domain R4-QWP (Homo sapiens, UniProt Q14671 828-1176, N971Q;H972W;Q975P). The essentials:
as §1

In another assay the target is PUM1 PUF domain R4-GRS (Homo sapiens, UniProt Q14671 828-1176, N971G;H972R;Q975S). A digest of the protocol:
as §1

Another assay addresses PUM1 PUF domain R3-FFV (Homo sapiens, UniProt Q14671 828-1176, C935F;R936F;Q939V). A digest of the protocol: as §1
For another assay, the target named is PUM1 PUF domain R1-GKR (Homo sapiens, UniProt Q14671 828-1176, S863G;R864K;Q867R). The essentials: as §1
The target of another assay is PUM1 PUF domain R1-KDT (Homo sapiens, UniProt Q14671 828-1176, S863K;R864D;Q867T). The essentials:
as §1

Another assay deals with PUM1 PUF domain R1-MRR (Homo sapiens, UniProt Q14671 828-1176, S863M;Q867R). A digest of the protocol:
as §1

A further assay concerns the target PUM1 PUF domain R4-GRR (Homo sapiens, UniProt Q14671 828-1176, N971G;H972R;Q975R). The essentials:
as §1

Another assay deals with PUM1 PUF domain R4-SFR (Homo sapiens, UniProt Q14671 828-1176, N971S;H972F;Q975R). A digest of the protocol:
as §1

For the next assay, the target named is T1, PUM1 PUF domain R6-VYN (Homo sapiens, UniProt Q14671 828-1176, N1043V;Q1047N).
T1 sequence: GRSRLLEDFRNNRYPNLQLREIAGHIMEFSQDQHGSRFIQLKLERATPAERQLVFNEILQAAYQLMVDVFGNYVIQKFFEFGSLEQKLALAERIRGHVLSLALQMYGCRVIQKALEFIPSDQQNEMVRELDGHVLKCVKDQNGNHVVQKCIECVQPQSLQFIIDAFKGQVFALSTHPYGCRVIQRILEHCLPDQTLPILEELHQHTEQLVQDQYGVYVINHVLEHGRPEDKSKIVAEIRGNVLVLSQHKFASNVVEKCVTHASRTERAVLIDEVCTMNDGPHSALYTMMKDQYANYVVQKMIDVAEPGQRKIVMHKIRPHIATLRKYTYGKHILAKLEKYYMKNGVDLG
A digest of the protocol:
as §1

In another assay the target is PUM1 PUF domain R5-GRR (Homo sapiens, UniProt Q14671 828-1176, C1007G;Q1011R). The essentials: as §1
Another assay has as its target PUM1 PUF domain R3-VRD (Homo sapiens, UniProt Q14671 828-1176, C935V;Q939D). A digest of the protocol:
as §1

A further assay has as its target PUM1 PUF domain R8-KYW (Homo sapiens, UniProt Q14671 828-1176, N1122K;Q1126W). A digest of the protocol: as §1
A further assay addresses PUM1 PUF domain R5-WHS (Homo sapiens, UniProt Q14671 828-1176, C1007W;R1008H;Q1011S). A digest of the protocol: as §1
The next assay concerns the target PUM1 PUF domain R5-TVD (Homo sapiens, UniProt Q14671 828-1176, C1007T;R1008V;Q1011D). The essentials: as §1
In a further assay the target is PUM1 PUF domain R2-GWW (Homo sapiens, UniProt Q14671 828-1176, N899G;Y900W;Q903W). A digest of the protocol:
as §1

Another assay concerns the target PUM1 PUF domain R2-PVM (Homo sapiens, UniProt Q14671 828-1176, N899P;Y900V;Q903M). A digest of the protocol: as §1
Another assay deals with PUM1 PUF domain R2-VYE (Homo sapiens, UniProt Q14671 828-1176, N899V;Q903E). The essentials:
as §1

The target of the next assay is PUM1 PUF domain R1-RIE (Homo sapiens, UniProt Q14671 828-1176, S863R;R864I;Q867E). The essentials:
as §1

A further assay has as its target PUM1 PUF domain R5-PFL (Homo sapiens, UniProt Q14671 828-1176, C1007P;R1008F;Q1011L). The essentials:
as §1

“GGCUAGAACUAGUGGAUCCCCCGGCGCCCGGCGGCUCGAGCCCGGGUAAGUGUGAAUAGUCUGCAUGCCGCCGGGCGCCAUGCCUGCAGGUCGACUCUAGAAAACAUG”: the binding signal with PUM1 PUF domain R5-SAC is 3.04 log2 enrichment (interaction score).

With “GGCUAGAACUAGUGGAUCCCCCGGCGCCCGGCGGCUCGAGCCCGGGUAAGUGUAUAUAGUCUGCAUGCCGCCGGGCGCCAUGCCUGCAGGUCGACUCUAGAAAACAUG”, the figures for the binding signal with PUM1 PUF domain R4-QWP and in the assay with PUM1 PUF domain R4-GRS were 5.65 log2 enrichment (interaction score) and 2.08 log2 enrichment (interaction score), respectively.

As to “GGCUAGAACUAGUGGAUCCCCCGGCGCCCGGCGGCUCGAGCCCGGGUAAGUGUAAGUAGUCUGCAUGCCGCCGGGCGCCAUGCCUGCAGGUCGACUCUAGAAAACAUG”, in the assay with PUM1 PUF domain R3-FFV, the binding signal was 6.72 log2 enrichment (interaction score).

As to “GGCUAGAACUAGUGGAUCCCCCGGCGCCCGGCGGCUCGAGCCCGGGUAAGUGUAAAUCGUCUGCAUGCCGCCGGGCGCCAUGCCUGCAGGUCGACUCUAGAAAACAUG”, the figures for the binding signal with PUM1 PUF domain R1-GKR, with PUM1 PUF domain R1-KDT and with PUM1 PUF domain R1-MRR were 3.4 log2 enrichment (interaction score), 0.73 log2 enrichment (interaction score) and 2.6 log2 enrichment (interaction score), respectively.

With “GGCUAGAACUAGUGGAUCCCCCGGCGCCCGGCGGCUCGAGCCCGGGUAAGUGUACAUAGUCUGCAUGCCGCCGGGCGCCAUGCCUGCAGGUCGACUCUAGAAAACAUG”, the binding signal was 2.98 log2 enrichment (interaction score) in the assay with PUM1 PUF domain R4-GRR and 4.24 log2 enrichment (interaction score) in the assay with PUM1 PUF domain R4-SFR.

For the sequence “GGCUAGAACUAGUGGAUCCCCCGGCGCCCGGCGGCUCGAGCCCGGGUAAGUGAAAAUAGUCUGCAUGCCGCCGGGCGCCAUGCCUGCAGGUCGACUCUAGAAAACAUG”, the binding signal with PUM1 PUF domain R6-VYN is 6.4 log2 enrichment (interaction score).

On to “GGCUAGAACUAGUGGAUCCCCCGGCGCCCGGCGGCUCGAGCCCGGGUAAGUGUAAAUAGUCUGCAUGCCGCCGGGCGCCAUGCCUGCAGGUCGACUCUAGAAAACAUG”, for which the binding signal is 0.47 log2 enrichment (interaction score) in the assay with PUM1 PUF domain R5-GRR; 4.68 log2 enrichment (interaction score) with PUM1 PUF domain R3-VRD; 5.55 log2 enrichment (interaction score) in the assay with PUM1 PUF domain R8-KYW; 4.09 log2 enrichment (interaction score) in the assay with PUM1 PUF domain R4-GRS; 1.16 log2 enrichment (interaction score) with PUM1 PUF domain R5-WHS; 0.28 log2 enrichment (interaction score) in the assay with PUM1 PUF domain R5-TVD.

Regarding “GGCUAGAACUAGUGGAUCCCCCGGCGCCCGGCGGCUCGAGCCCGGGUAAGUGUCAAUAGUCUGCAUGCCGCCGGGCGCCAUGCCUGCAGGUCGACUCUAGAAAACAUG”, the binding signal in the assay with PUM1 PUF domain R5-GRR is 5.4 log2 enrichment (interaction score); in the assay with PUM1 PUF domain R5-TVD, 3.26 log2 enrichment (interaction score).

“GGCUAGAACUAGUGGAUCCCCCGGCGCCCGGCGGCUCGAGCCCGGGUAAGUGUAAAGAGUCUGCAUGCCGCCGGGCGCCAUGCCUGCAGGUCGACUCUAGAAAACAUG”: the binding signal was 0.92 log2 enrichment (interaction score) with PUM1 PUF domain R2-GWW and 2.58 log2 enrichment (interaction score) with PUM1 PUF domain R2-PVM.

Consider “GGCUAGAACUAGUGGAUCCCCCGGCGCCCGGCGGCUCGAGCCCGGGUAAGUGUAAAAAGUCUGCAUGCCGCCGGGCGCCAUGCCUGCAGGUCGACUCUAGAAAACAUG”, for which the binding signal with PUM1 PUF domain R2-GWW was 4.69 log2 enrichment (interaction score); in the assay with PUM1 PUF domain R2-VYE, 2.23 log2 enrichment (interaction score).

On to “GGCUAGAACUAGUGGAUCCCCCGGCGCCCGGCGGCUCGAGCCCGGGUAAGUGUAAUUAGUCUGCAUGCCGCCGGGCGCCAUGCCUGCAGGUCGACUCUAGAAAACAUG”, for which, in the assay with PUM1 PUF domain R3-FFV, the binding signal was 1.62 log2 enrichment (interaction score).

As to “GGCUAGAACUAGUGGAUCCCCCGGCGCCCGGCGGCUCGAGCCCGGGUAAGUGUAAAUUGUCUGCAUGCCGCCGGGCGCCAUGCCUGCAGGUCGACUCUAGAAAACAUG”, the binding signal with PUM1 PUF domain R1-GKR is 3.4 log2 enrichment (interaction score); with PUM1 PUF domain R1-KDT, 5.43 log2 enrichment (interaction score); in the assay with PUM1 PUF domain R1-MRR, 5.53 log2 enrichment (interaction score); with PUM1 PUF domain R1-RIE it was 2.99 log2 enrichment (interaction score).

Turning to “GGCUAGAACUAGUGGAUCCCCCGGCGCCCGGCGGCUCGAGCCCGGGUAAGUGUUAAUAGUCUGCAUGCCGCCGGGCGCCAUGCCUGCAGGUCGACUCUAGAAAACAUG”, the binding signal in the assay with PUM1 PUF domain R5-GRR is 0.43 log2 enrichment (interaction score); with PUM1 PUF domain R5-PFL, 4.31 log2 enrichment (interaction score); with PUM1 PUF domain R5-WHS, 4.68 log2 enrichment (interaction score).
